# This excerpt belongs to a sample that is enriched for hits.
# IL-1B inflam inh: inflammasome signaling inhibition, IL-1 beta readout; activity change, % at 57.5 µM; 360,000 tested, 4.7% active; THP-1 LPS/ATP IL-1B secretion, AlphaLISA, 16 h; active compounds read low; in the data active = activity change below about -50%; inconclusive = mostly about -30% to -49%
#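 Secreted IL-1B measured by AlphaLISA bead assay after 16 h compound exposure of THP-1 cells; compounds (final up to 57.5 uM) added 1 h before LPS (250 ng/mL) and ATP (1.25 mM) stimulation; lower signal means less secretion.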
# HT1080 IDH1KD tx: HT-1080 IDH1 knockdown cell toxicity (counter line); HT-1080 IDH1 knockdown viability, ATP luminescence, 48 h; Potency, µM (highest dose often 46.1 µM), inactives show at the highest dose activity, negative = toxicity, hits mostly cytotoxic; 360,000 tested, 2% active; AID 686971;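 also: potency is read from the fitted curve at half-maximal effect; 0% = DMSO wells and -100% = cell-free medium wells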
#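 Assay cells: HT-1080 with IDH1 knockdown, 750 per well, RPMI/5% FBS. Exposure: 48 h at 37 °C following 2 h pre-incubation. Read: CellTiter-Glo luminescence; fitted concentration-response, curve class assigned.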
# TDP1 cell CPT: growth inhibition of DT40 Tdp1-/-;hTDP1 cells with camptothecin (screen for TDP1 inhibitors) | chicken DT40 Tdp1-/-;hTDP1 cells + 20 nM CPT, ATP luminescence, 48 h | Potency, µM (doses to about 46.2 µM), without a hit: at the top dose activity change, negative = growth inhibition, most hits filed as inhibitors | 420,000 tested, 12% active | AID 686979; also: potency is read from the fitted curve at half-maximal effect; nearly all actives have a fitted effect of over 55% in size
#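 Chicken DT40 Tdp1-/- cells complemented with human TDP1, 400 cells/well, exposed to compounds plus 20 nM camptothecin for at least 48 h at 37 C; viability read as ATP content by CellTiter-Glo luminescence.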
# 12-LOX inh: ALOX12 (human) lipoxygenase inhibition; purified 12hLO, xylenol orange hydroperoxide absorbance; 580,000 tested, 1.1% active; P18054; Potency, µM (top dose mostly 108 µM), inactives show at the top dose activity change, negative = inhibition, usual class: inhibitors; also: potency is read from the fitted curve at half-maximal effect
# Target sequence (P18054 whole entry, looked up): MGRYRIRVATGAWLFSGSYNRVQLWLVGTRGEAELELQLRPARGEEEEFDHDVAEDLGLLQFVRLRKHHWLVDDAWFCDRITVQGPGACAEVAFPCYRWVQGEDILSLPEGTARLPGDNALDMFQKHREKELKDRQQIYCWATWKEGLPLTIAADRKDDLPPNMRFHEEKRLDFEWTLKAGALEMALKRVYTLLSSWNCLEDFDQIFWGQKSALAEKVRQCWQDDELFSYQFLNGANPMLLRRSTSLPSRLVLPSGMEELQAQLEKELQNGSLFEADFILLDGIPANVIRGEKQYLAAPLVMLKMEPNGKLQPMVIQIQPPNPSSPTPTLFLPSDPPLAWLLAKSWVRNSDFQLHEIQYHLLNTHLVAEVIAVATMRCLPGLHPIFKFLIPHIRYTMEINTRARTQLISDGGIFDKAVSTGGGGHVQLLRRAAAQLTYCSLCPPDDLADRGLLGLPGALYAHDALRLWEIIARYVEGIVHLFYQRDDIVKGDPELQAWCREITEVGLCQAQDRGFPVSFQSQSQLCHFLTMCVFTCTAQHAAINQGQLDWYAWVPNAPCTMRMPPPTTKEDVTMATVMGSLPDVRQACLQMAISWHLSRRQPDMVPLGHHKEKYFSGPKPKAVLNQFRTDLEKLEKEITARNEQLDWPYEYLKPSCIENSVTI
#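 Purified human 12hLO at 150 nM in 25 mM Hepes, 0.01% Triton X-100, pH 7.0, preincubated 15 min at room temperature with compound. Reaction started with 40 uM arachidonic acid, 30 min at room temperature. Hydroperoxide measured by Fe-xylenol orange, 573/405 nm absorbance ratio.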
# TDP1 cell noCPT: qHTS for Inhibitors of human tyrosyl-DNA phosphodiesterase 1 (TDP1): qHTS in cells in absence of CPT; DT40 Tdp1-/- hTDP1 cells, no CPT, ATP luminescence, 48 h; AID 686978, 2013; 420,000 tested, 15% active; Potency, µM (top dose mostly 46.2 µM), inactives show top-dose activity change, negative = growth inhibition, actives largely listed as inhibitors; also: potency is read from the fitted curve at half-maximal effect; nearly all actives have a fitted effect of over 55% in size
#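 Stably hTDP1-transfected Tdp1-null chicken DT40 cells were treated with library compounds minus camptothecin and grown for at least 48 hr at 37 °C, after which cellular ATP was quantified by luminescence.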
# HT1080-NT tox: kills 2HG-producing HT-1080-NT fibrosarcoma cells. HT-1080-NT fibrosarcoma viability, CellTiter-Glo ATP luminescence, 48 h. 360,000 tested, 1.6% active. Potency, µM (titrated, usually from 46.1 µM), for inactives: top-dose activity, negative = less viability, hits mostly cytotoxic;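 also: NT is the 2HG producing partner of a matched IDH1 knockdown line; potency is read from the fitted curve at half-maximal effect; 0% = DMSO-treated cells and -100% = media-only wells without cells; nearly all actives have a fitted effect of over 55% in size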
#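 A 48-hour cytotoxicity screen used HT-1080-NT cells plated 2 hours before compound delivery. ATP-based CellTiter-Glo luminescence measured viability, normalized to DMSO and no-cell controls.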
# Active calls of the source: *; u = inconclusive; x = no result shown; [ ] = another dose, or the depositor's remark. Unless noted, calls follow the shape of the dose curve; as a rule, active = well fitted curve in the direction sought with a large enough effect; inconclusive = small, poorly fitted or top-dose-only effect, or another doubt; inactive = no such curve, though single readings can be large; an effect the other way counts as inactive or inconclusive. Unless noted, % is scaled to controls: 0 for no effect and ±100 for the full control effect.
SMILES,IL-1B inflam inh,HT1080 IDH1KD tx,TDP1 cell CPT,12-LOX inh,TDP1 cell noCPT,HT1080-NT tox
CCCc1nn(C)c2c(=O)[nH]c(-c3cc(S(=O)(=O)Nc4cccc(C)c4)ccc3OCC)nc12,x,x,x,-2%,x,x
C[C@]12c3[nH]c4ccccc4c3CCN1C(=O)C(CC(=O)NCCCn1ccnc1)C[C@@H]2C(=O)N1CCCCC1 (some centres not stated),-5,1%,-12%,-12%,-8%,2%
Cc1[nH]c2ccccc2c1C(=O)CSc1nc2ncc(Cl)cc2[nH]1,30,u,13µM*,-25%,u,-12%
O=C1OC[C@@H]2CCCN2C(=O)[C@@H](CC(=O)N(CCO)Cc2ccccc2)C/C=C\C[C@H]1Cc1ccc(F)cc1,-17,-10%,u,-5%,15µM*,-8%
S=c1[nH]nc(-c2ccccc2)n1/N=C/c1ccc(Cl)cc1,-7,-5%,-28%,22µM*,-25%,3%
CCCN(CC1CCOC1)S(=O)(=O)c1cccc(OC)c1 (configuration not stated),x,x,x,16%,x,x
COc1ccc(-c2nc(CCl)cs2)cc1,0,1%,8.2µM*,u,5.8µM*,-5%
Cc1ccc(-n2c(SCC(=O)Nc3ccc(C(N)=O)cc3)nc3ccccc3c2=O)cc1,x,x,x,74%,x,x
O=C(Nc1ccccc1)C1=C[C@H](c2csc3ccccc23)C[C@H](OCc2ccc(CO)cc2)O1,u,-18%,16µM*,1%,16µM*,-3%
CCOc1ccc(CNC(=O)C2CCCN(S(=O)(=O)N(C)c3ccc(F)cc3)C2)cc1OC (configuration not stated),x,x,15µM*,u,13µM*,x
O=S(=O)(Nc1nnc(-c2ccccc2)s1)c1ccc(Cl)cc1,9,-22%,u,u,16µM*,-27%
Cc1cccnc1C(NC(=O)C1CCN(CCCOc2ccccc2)CC1)c1ccc(F)cc1 (configuration not stated),-17,-5%,u,u,u,-9%
NC(=O)c1ccccc1NC(=O)C1CCCN(c2ncnc3onc(-c4ccc(F)cc4)c23)C1 (configuration not stated),x,x,13µM*,1%,15µM*,x
Cc1ccc(C(=O)N/C(=C/c2ccccc2)C(=O)NCCC(=O)O)cc1,x,x,x,-17%,x,x
CSc1ccc(/C=C2\N=C(c3ccccc3)OC2=O)cc1,x,x,x,-3%,x,x
Cc1ccc(C(=O)NC(C2CC2)C2CC2)cn1,x,x,x,58%,x,x
CCN(CC)CCNC(=O)CSc1c2c(nc3cc(Cl)ccc13)CCCC2,-104*,u,u,-10%,u,u
Cn1cc(S(=O)(=O)N2CCCC2)cc1C(=O)Nc1ccc(C(F)(F)F)cc1,x,x,29µM*,0%,u,x
C#Cc1cccc(Nc2nc(NCc3ccccc3OC)nc3ccsc23)c1,-71*,u,9.2µM*,u,9.2µM*,21µM*
CC(C)C1C(=O)N(Cc2cn(CCC3OCCO3)nn2)CCS(=O)(=O)N1Cc1ccc(-c2ccc(Cl)cc2)cc1 (configuration not stated),u,u,3.3µM*,-2%,4.1µM*,18µM*
CCc1cc[n+](C2=C([O-])c3ccccc3C(=O)/C2=N\S(=O)(=O)c2cccs2)cc1,-86*,18µM*,2.3µM*,u,5.2µM*,18µM*
COc1ccc2[nH]c3c(c2c1)CCNC3C1CC=C(C)CC1 (configuration not stated),-26,u,9.2µM*,u,6.5µM*,u
Cc1nc2c(OCCOc3ccc(F)cc3)cccn2c1N(C)C(=O)CCC1CCCC1,-23,u,u,-30%,15µM*,u
O=C(NC(=O)c1cccc(F)c1)OC[C@@H]1CCCN2CCCC[C@H]12,4,0%,10%,1%,-8%,19%
C=CCn1c(SCC(=O)Nc2ncc(Cc3cc(C(F)(F)F)ccc3Cl)s2)nnc1-c1ccncc1,14,3%,4%,3%,-3%,7%
SMILES,IL-1B inflam inh,HT1080 IDH1KD tx,TDP1 cell CPT,12-LOX inh,TDP1 cell noCPT,HT1080-NT tox
O=C(OCC(=O)c1ccc[nH]1)c1ccc(S(=O)(=O)Nc2ccccc2)cc1,x,x,x,3%,x,x
COc1ccc(-c2csc(-c3ccc(O)cc3)n2)cc1,19,1.6µM*,7.3µM*,-17%,6.5µM*,5.2µM*
CCOc1ccccc1NC(=O)c1c(NC(=O)COc2ccc(Cl)cc2)sc2c1CCCCC2,x,x,-4%,0%,-1%,x
O=C(Nc1c2c(nn1-c1ccc(Cl)cc1)CS(=O)(=O)C2)c1cccc(F)c1,x,x,21µM*,u,18µM*,x
CCc1ccc(NC(=O)c2sc3nc4n(c(=O)c3c2C)CCC4)cc1,-3,-3%,-22%,6%,-22%,-6%
S=c1[nH]nc(-c2ccccn2)n1/N=C/c1ccccc1,18,18%,1%,u,-8%,16%
CCOC(=O)C1(C)CCN1C(=O)c1ccc(-c2ccccc2)cc1 (configuration not stated),0,-2%,-82%,25%,15µM*,4%
COc1ccc(CNC(=O)N2CCCC(c3nn(C)c(=O)n3C3CCCC3)C2)cc1 (configuration not stated),x,x,x,11%,x,x
CNC(=O)c1ccsc1NC(=O)c1sc2ccccc2c1Cl,-1,-16%,13µM*,-26%,u,u
Cc1ccc(S(=O)(=O)N(CC(=O)NCCSc2ccc(Cl)cc2)c2cccc(Cl)c2)cc1,x,x,u,5%,21µM*,x
CN1c2cc(C(=O)Nc3cccc(OC(F)(F)F)c3)ccc2C(=O)N2CCCC21 (configuration not stated),x,x,x,-21%,x,x
N#C/C(=C\c1cccs1)C(=O)NCc1ccccc1,-3,-1%,12µM*,-11%,21µM*,0%
Cc1ccc(S(N)(=O)=O)cc1C(=O)N1CCN(c2ccccc2)C(=O)C1,x,x,x,-15%,x,x
CCOc1ccc(-n2c(SC(C)C(=O)OC)nc3c([nH]c4ccccc43)c2=O)cc1 (configuration not stated),x,x,u,-14%,u,x
O=[N+]([O-])c1ccc(-c2csc(Nc3ccccc3)[n+]2Cc2ccccc2)cc1,-7,-1%,21µM*,u,21µM*,-1%
COc1ccc(-c2nn(Cc3nc(-c4ccccc4C)no3)c(=O)c3ccccc23)cc1,x,x,x,1%,x,x
CCOc1ccc(C(=O)N2CCN(C(=O)c3nnn4c3COC(c3ccccc3)C4)CC2)cc1 (configuration not stated),x,x,x,35%,x,x
CCCOc1ccc(/C=C2/C(=O)ON=C2C)cc1Cl,0,7%,18µM*,5.6µM*,u,15%
CCC(Sc1nnc2c(=O)n(-c3ccc(C)c(C)c3)ccn12)C(=O)Nc1c(C)cccc1C (configuration not stated),x,x,x,-19%,x,x
Cc1ccc(-c2nn(-c3ccccc3)cc2/C=C(\C#N)C(=O)NCc2ccccc2)cc1,3,-21%,-29%,-1%,u,-11%
O=C(CC1CCCC1)N1C[C@@H](CO)[C@H](c2nc(-c3ccncc3)no2)C1,x,x,x,1%,x,x

# From PubChem
